Screening data deposited in PubChem by National Center for Advancing Translational Sciences (NCATS).
HT1080 IDH1KD tx = qHTS for induction of synthetic lethality in tumor cells producing 2HG: qHTS for the HT-1080-IDH1KD cell line; 360,000 compounds, 2% hits; HT-1080 IDH1 knockdown viability, ATP luminescence, 48 h; Potency, µM (doses to about 46.1 µM), for the others: at the highest dose activity, negative = toxicity, hits mostly cytotoxic;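 further: 0% = DMSO wells and -100% = cell-free medium wells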
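IDH1KD HT-1080 cells, 750/well, RPMI + 5% FBS; compound pinned after 2 h settling; 48 h, 37 °C; CellTiter-Glo luminescence; % activity normalised to DMSO and no-cell wells; curves fitted, classed by r2 and efficacy.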
TGFb SMAD3 inh = qHTS for Inhibitors of TGF-b. HepG2 CAGA-GFP TGF-b/SMAD3 reporter, GFP fluorescence, 18 h; TGF-beta stimulated, 500 pg/mL final. Potency, µM (highest dose often 46.1 µM), inactives show top-dose activity, negative = inhibition, actives largely listed as inhibitors. 410,000 compounds, 1.2% hits. AID 588855, 2011; further: on the % scale 0 is the no-effect control and ±100 the full control effect; nearly all actives have a fitted effect of over 65% in size
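Using HEPG2 CAGA-GFP reporter cells at 1000 cells/well, we pinned test compounds, stimulated with recombinant TGF-beta (500 pg/mL final) and measured total well GFP after 18 h.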
HT1080NT lethal = qHTS for induction of synthetic lethality in tumor cells producing 2HG: qHTS for the HT-1080-NT fibrosarcoma cell line | HT-1080-NT fibrosarcoma viability, CellTiter-Glo ATP luminescence, 48 h | Potency, µM (top dose mostly 46.1 µM), without a hit: top-dose activity, negative = less viability, most hits filed as cytotoxic | 360,000 compounds, 1.6% hits;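 further: NT is the 2HG producing partner of a matched IDH1 knockdown line; 0% = DMSO-treated cells and -100% = media-only wells without cells; nearly all actives have a fitted effect of over 55% in size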
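Compounds were tested in concentration-response format on HT-1080-NT cells for 48 hours at 37 degrees C. Cell viability came from CellTiter-Glo luminescence; curves were classified by r2, response magnitude and activity.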
ATXN2 expr inh = Primary qHTS for Inhibitors of ATXN expression; AID 1745845, 2022; HEK-293 ATXN2-luciferase reporter, luminescence, 24 h; Potency, µM (highest dose often 57 µM), for inactives: top-dose activity change, negative = inhibition, most hits filed as inhibitors; 360,000 compounds, 0.72% hits; further: on the % scale 0 is the no-effect control and ±100 the full control effect; nearly all actives have a fitted effect of over 55% in size
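ATXN2-luciferase reporter cells (luciferase flanked by upstream and downstream ATXN2 gene portions) were treated 24 h at 37 °C with compounds at up to 57 uM. SteadyGlo luminescence gave expression; GF-AFC fluorescence gave viability.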
HepG2 tox = qHTS for Inhibitors of TGF-b: Cytotox Counterscreen; HepG2 CAGA-GFP viability, ATP luminescence, 18 h; Potency, µM (highest dose often 46.1 µM), for inactives: top-dose activity change, negative = cytotoxicity, actives largely listed as cytotoxic; 410,000 compounds, 0.76% hits; AID 588856, 2011
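CellTiter-Glo luminescence gave cytotoxicity after 18 hours at 37 degrees C. The cells were HepG2 CAGA-GFP in 1% FBS DMEM, stimulated with 500 pg/mL TGF-beta after compound addition. %Activity was normalised to no-cell wells (complete cell-killing) and DMSO (no toxicity), and curves were fitted and classified.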
ATXN viability = Viability Counterscreen for Primary qHTS for Inhibitors of ATXN expression; S2 cells (HEK-293 line with an ATXN2-luciferase reporter) viability, CellTiter-Fluor protease fluorescence, 24 h; 400,000 compounds, 0.49% hits; AID 651635, 2014; Potency, µM (titrated, usually from 56.7 µM), hits mostly cytotoxic; further: nearly all actives have a fitted effect of over 40% in size
The depositor's hits bear a star; ! = not confirmed by another sample. Only some compounds are listed: those with a hit (about 3.9% of all), similar ones and a draw of the others. The call rests on the fitted dose curve; in most records, active means well fitted curve in the direction sought with a large enough effect; inconclusive means small, poorly fitted or top-dose-only effect, or another doubt; inactive means no such curve, though single readings can be large; an effect the other way counts as inactive or inconclusive. Potency means the concentration at half of the fitted maximal effect.

Results for O=C1NC(=O)/C(=C/c2ccccc2Oc2ccc(Cl)cc2)S1 ?
HT1080 IDH1KD tx: -20%; TGFb SMAD3 inh: -12%; HT1080NT lethal: -1%; ATXN2 expr inh: 7%; HepG2 tox: -32%; ATXN viability: inactive

How did Cc1csc[n+]1CC(=O)c1ccc(I)cc1 do in these assays?
TGFb SMAD3 inh: -4%; HepG2 tox: -31%

How did Cn1c(-c2cccc(Br)c2)cnc1NCc1cccc(F)c1 do in these assays?
TGFb SMAD3 inh: 0%; ATXN2 expr inh: -22%; HepG2 tox: -38%; ATXN viability: inactive

What do the screens show for `O=c1cc(-c2c(F)c(F)c(F)c(F)c2F)oc2ccccc12`?
HT1080 IDH1KD tx: inconclusive; TGFb SMAD3 inh: -5%; HT1080NT lethal: inconclusive; ATXN2 expr inh: 22µM*; HepG2 tox: -61%; ATXN viability: inconclusive

Results for O=C(O)c1ccccc1C(=O)Nc1ccccc1 ?
HT1080 IDH1KD tx: 1%; TGFb SMAD3 inh: -23%; HT1080NT lethal: 10%; ATXN2 expr inh: 3%; HepG2 tox: -5%; ATXN viability: inactive

What do the screens show for `CC(=O)Nc1ccc(CNc2nc(NC(C)C)nc3cc(-c4ccccc4)sc23)cc1`?
HT1080 IDH1KD tx: inconclusive; TGFb SMAD3 inh: inconclusive; HT1080NT lethal: inconclusive; ATXN2 expr inh: 22µM*; HepG2 tox: -113%; ATXN viability: inconclusive

Results for O=C(Cc1ccc(-c2ccccc2)cc1)NCc1cccnc1 ?
HT1080 IDH1KD tx: 8.2µM*; TGFb SMAD3 inh: -13%; HT1080NT lethal: inconclusive; ATXN2 expr inh: -24%; HepG2 tox: -11%; ATXN viability: inactive

What do the screens show for `N#CC(C#N)=C1C=CC=CN1/C(=C\c1ccccc1Cl)C(=O)c1ccccc1`?
HT1080 IDH1KD tx: 2.6µM*; TGFb SMAD3 inh: 3.2µM*; HT1080NT lethal: inconclusive; ATXN2 expr inh: 13µM*; HepG2 tox: 7.1µM*; ATXN viability: inconclusive

How did COc1cccc(Cn2c3ccc(NC(=O)CCc4ccc(F)cc4)cc3c(=O)n2C)c1 do in these assays?
HT1080 IDH1KD tx: 4.1µM*; TGFb SMAD3 inh: inconclusive; HT1080NT lethal: inconclusive; ATXN2 expr inh: -11%; HepG2 tox: 7%; ATXN viability: inconclusive

Results for CCCn1c(N2CCN(Cc3ccc(Cl)cc3)CC2)nc2ccccc21 ?
HT1080 IDH1KD tx: -6%; TGFb SMAD3 inh: 16µM*; HT1080NT lethal: -4%; HepG2 tox: -38%; ATXN viability: inconclusive

How did COc1cc2c(cc1OC)C(c1cccc(Br)c1)CC(=O)N2 (stereo unspecified) do in these assays?
HT1080 IDH1KD tx: -17%; TGFb SMAD3 inh: -8%; HT1080NT lethal: -2%; ATXN2 expr inh: 5%; HepG2 tox: -9%; ATXN viability: inconclusive

Results for O=C(Cc1ccc2c(c1)OCO2)NN=Cc1ccc([N+](=O)[O-])o1 ?
HT1080 IDH1KD tx: -21%; TGFb SMAD3 inh: 10µM*; HT1080NT lethal: -12%; ATXN2 expr inh: inconclusive; HepG2 tox: -102%; ATXN viability: inconclusive

How did Oc1ccc(C[C@@H]2CNC(=S)N2CCCCC2CCCCC2)cc1 do in these assays?
HT1080 IDH1KD tx: -1%; TGFb SMAD3 inh: 13µM*; HT1080NT lethal: -5%; ATXN2 expr inh: -10%; HepG2 tox: -107%; ATXN viability: inconclusive

What do the screens show for `COc1cccc2c1C(CCCC(=O)O)CCC2` (stereo unspecified)?
HT1080 IDH1KD tx: 4%; TGFb SMAD3 inh: -8%; HT1080NT lethal: 0%; ATXN2 expr inh: -10%; HepG2 tox: -12%; ATXN viability: inactive

What do the screens show for `O=C(NC(=S)Nc1cccnc1)c1cccc(Br)c1`?
HT1080 IDH1KD tx: 18%; TGFb SMAD3 inh: -26%; HT1080NT lethal: 5%; ATXN2 expr inh: 15%; HepG2 tox: 2%; ATXN viability: inactive

Results for CCN(CC)CCNC(=O)c1ccc2c(c1NCCO)C(=O)c1ccccc1C2=O ?
HT1080 IDH1KD tx: inconclusive; TGFb SMAD3 inh: 1.3µM*; HT1080NT lethal: inconclusive; HepG2 tox: 1µM*; ATXN viability: 7.9µM*

Results for CC(=O)N1CCc2nc3sc(C(=O)Nc4ccc(Cl)cc4F)c(N)c3c(C(F)(F)F)c2C1 ?
TGFb SMAD3 inh: 21%; ATXN2 expr inh: -3%; HepG2 tox: 5%; ATXN viability: inactive

Results for C=C(NC(=O)C(=C)NC(=O)c1csc(C2=NC3c4csc(n4)C4NC(=O)c5csc(n5)C(C(C)(O)C(C)O)NC(=O)C5CSC(=N5)/C(=C/C)NC(=O)C(C(C)O)NC(=O)c5csc(n5)C3(CC2)NC(=O)C(C)NC(=O)C(=C)NC(=O)C(=C)NC(=O)C(C(C)C)NC2C=Cc3c(C(C)O)cc(nc3C2O)C(=O)OC4C)n1)C(N)=O (stereo unspecified) ?
HT1080 IDH1KD tx: 5.2µM*; TGFb SMAD3 inh: 8.9µM*; HT1080NT lethal: inconclusive; ATXN2 expr inh: inconclusive; HepG2 tox: 0%; ATXN viability: 2.7µM*

How did Cc1nc2c(C(=O)NCCc3ccc(Cl)cc3)c[nH]n2c(=O)c1Cc1ccc(Cl)cc1 do in these assays?
TGFb SMAD3 inh: inconclusive; HepG2 tox: 11µM*

Results for CCCN1CNc2c(c(=O)[nH]c(=S)n2CCc2c(C)cccc2C)C1 ?
HT1080 IDH1KD tx: 4%; HT1080NT lethal: 18%

Results for CCn1c(C)c(/C=N/Nc2nc3ccccc3s2)c2ccccc21 ?
HT1080 IDH1KD tx: 8.9µM*; TGFb SMAD3 inh: -3%; HT1080NT lethal: 3.5µM*; ATXN2 expr inh: 24%; HepG2 tox: -52%; ATXN viability: inactive

Results for COc1ccccc1-n1c(-c2ccccc2)c[n+]2c1CCc1ccccc1-2 ?
HT1080 IDH1KD tx: 13µM*; TGFb SMAD3 inh: 13µM*; HT1080NT lethal: 15µM*; ATXN2 expr inh: 6.7µM*!; HepG2 tox: -21%; ATXN viability: inconclusive

How did COc1ccc(NC(=O)C2Cc3c(-c4ccc(Cl)cc4)ccnc3O2)cn1 (stereo unspecified) do in these assays?
HT1080 IDH1KD tx: inconclusive; TGFb SMAD3 inh: 5%; HT1080NT lethal: inconclusive; ATXN2 expr inh: inconclusive; HepG2 tox: 1%; ATXN viability: 3.5µM*
